# Assay outcomes deposited in PubChem by The Scripps Research Institute Molecular Screening Center.
# DAX1 inh-1 = DAX1 (NR0B1) inhibitors on StAR promoter, primary screen, cell-based, luminescence, SF-1 (NR5A1), full-length DAX-1; HEK293T StAR-luciferase reporter, SF-1/DAX-1 repression relief; inhibition, % at 6.8 µM; 1.1% of 370,000 active; AID 652010, 2013;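 active = inhibition above the mean over all tested compounds plus 3 SD, cut at about 3.6% in these data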;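 also: 0% = DAX-1 cells with DMSO and 100% = cells lacking DAX-1 with DMSO; higher inhibition means more luminescence from relief of DAX-1 repression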
# hcDAF12 agonist = H. contortus DAF-12 nuclear receptor activators, primary screen, cell-based, luminescence, HEK293, lit1-tk-luc reporter. HEK293 hcDAF-12 lit1-tk-luc reporter; 0% DMSO, 100% Δ7-dafachronic acid. activation, % at 6.8 µM. 1.4% of 370,000 active. AID 652067, 2013;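 active = activation above the mean of all tested compounds plus 3 SD, cut at about 5.5% in these data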;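 also: 100% = response to 3 µM Δ7-dafachronic acid high control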
# DAX1 inh-2 = DAX1 (NR0B1) inhibitors, primary screen, cell-based, HEK293, Gal4-DAX1, luciferase luminescence. Nuclear receptor subfamily 0 group B member 1 (Homo sapiens), P51843. HEK293 Gal4-DAX1 luciferase reporter. inhibition, % at 6.75 µM. 0.99% of 340,000 active;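 active = inhibition above the mean over all tested compounds plus 3 SD, cut at about 4.2% in these data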;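 also: 0% = DAX1-transfected cells with DMSO and 100% = empty-vector control cells with DMSO; inhibition shows as a rise in luminescence from relieved DAX1 repression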
# Target sequence (P51843 207-470 limits assumed): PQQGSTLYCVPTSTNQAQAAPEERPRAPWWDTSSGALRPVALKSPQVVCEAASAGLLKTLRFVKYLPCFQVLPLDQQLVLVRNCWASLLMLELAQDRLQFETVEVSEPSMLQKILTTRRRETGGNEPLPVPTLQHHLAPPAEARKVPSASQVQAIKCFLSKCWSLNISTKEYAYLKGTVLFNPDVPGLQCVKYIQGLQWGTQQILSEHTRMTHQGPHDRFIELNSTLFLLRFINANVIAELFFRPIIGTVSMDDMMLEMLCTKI
# ssDAF12 agonist = S. stercoralis DAF-12 nuclear receptor activators, primary screen, cell-based, luminescence, HEK293, GRIP1 co-expression, lit1-tk-luc | Nuclear hormone receptor DAF-12 (Strongyloides stercoralis) | HEK293 ssDAF-12/GRIP1 lit1-tk-luc reporter; % of 3 µM dafachronic acid response | 1% of 370,000 active | AID 652126, 2013 | activation, % at 6.8 µM;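 active = activation above the mean over all tested compounds plus 3 SD, cut at about 0.9% in these data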;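 also: 0% = DMSO-only wells and 100% = 3 µM delta7-dafachronic acid wells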
# hgDAF-12 ag = H. glycines DAF-12 receptor agonists, primary screen, cell-based, luminescence, HEK293, GAL4 fusion, UAS-luciferase; Nuclear hormone receptor DAF-12 (Heterodera glycines), GAL4 fusion; HEK293 GAL4-hgDAF12 UAS-luciferase reporter, agonist luminescence; normalized to butyrate control; activation, % at 6.8 µM; 1.8% of 370,000 active; AID 687014, 2013;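 active = activation above a cutoff set at the mean of all screened compounds plus 3 SD, cut at about 10% in these data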;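 also: 0% = DMSO wells and 100% = sodium butyrate wells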
# SMARCA2 act = SMARCA2 (BRM) function activators, primary screen, cell-based, luminescence, high throughput; MG213 cells, MMTV-luciferase reporter, dexamethasone, overnight; activation, % at 9.1 µM; 1% of 370,000 active; in the data active = activation above about 7.8%;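 also: 0% = vehicle wells and 100% = reference activator wells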
# Starred values were filed as active, the others as inactive; · = not tested or not shown. Shown are actives, neighbours in structure and some others; about 4.8% of the full set was active somewhere.
SMILES,DAX1 inh-1,hcDAF12 agonist,DAX1 inh-2,ssDAF12 agonist,hgDAF-12 ag,SMARCA2 act
CC(NC(=O)C(=O)N/N=C\c1cccc([N+](=O)[O-])c1)c1ccccc1 (stereo not drawn),-0.4,0.4,5.0*,-1.4,0.0,3.7
CCC(C)NC(=O)C1CCN(c2nc(OC)nc(OC)n2)CC1 (stereo not drawn),-0.1,-1.2,0.3,-1.2,0.7,-3.3
C[C@@H]1C=CCCO[C@]12C(=O)N(CC1CC1)c1ccccc12,-0.5,-1.1,·,-1.4,4.3,-1.2
Cc1ccc(/C=C2\CCC(C3CCCC3)C2=O)cc1 (stereo not drawn),-0.3,-1.7,4.5*,0.9*,7.8,0.5
CCNC(=O)N(C)[C@H]1C[C@H]2c3[nH]c4cccc(-c5ccc6c(c5)OCO6)c4c3CCN2C[C@H]1[C@H](C)O,-1.4,-1.9,·,-1.3,-6.3,4.2
COc1ccc(Br)cc1/C=N/Nc1cccc(C(=O)O)c1,1.3,0.9,-0.3,-0.2,0.2,2.2
COc1ccc(N2CCN(CCCNC(=O)CCOC(C)(C)C)CC2)cc1,-0.7,-0.8,·,-2.1,-1.0,0.5
O=S(=O)(CC1NCc2cc(F)ccc21)NCCc1ccccc1 (stereo not drawn),0.9,-1.2,·,-0.8,-0.2,-3.9
Nc1nc2c(ccc3ccccc32)s1,0.3,3.0,4.9*,-0.4,1.3,6.2
c1ccc(SCCOCCN2CCc3ccccc3C2)cc1,0.8,6.3*,0.5,-0.8,2.6,-1.0
O=C(CCCc1ccccc1)c1ccccc1,2.0,5.6*,4.9*,-0.6,6.5,6.7
O=C(O)Cn1ccc2ccccc21,-0.3,5.7*,0.1,0.9,1.2,6.2
OC1OC2COC(c3ccccc3)OC2C(O)C1O (stereo not drawn),0.8,-1.4,·,-0.6,-1.9,2.1
Oc1[nH]c2ccccc2c1N=Nc1ccccc1Cl,1.7,3.8,3.4,2.5*,7.5,1.3
COc1ccccc1C(=O)NC1CCCCN(Cc2cccc(Cl)c2)C1=O (stereo not drawn),-0.9,2.2,·,-1.6,6.2,-4.4
COc1ccc(C=NNc2ccc([N+](=O)[O-])cn2)cc1,3.1,1.9,1.6,-0.1,11.0*,4.2
O=S1(=O)C=CCN1Cc1cn(Cc2ccccc2)nn1,0.7,0.9,·,-1.9,2.8,-0.1
CCC[C@H]1[C@@H](OC(=O)NCc2ccc(C)o2)CC[C@@]23CCCN2C(=O)CCC[C@@H]13,·,0.6,·,-1.4,-1.6,·
Cc1ccc(/C=C/C(=O)c2nc3ccccc3[nH]2)cc1,-0.8,-2.9,1.0,-1.3,-1.4,-0.7
Cc1ccc(C(=O)N2CCC(C(=O)NC3CCCC3)CC2)cc1,0.2,0.1,4.3*,-0.3,-0.7,-1.4
CCOC(=O)COc1c(Br)cc(/C=C2\SC(=O)N(CC(=O)N3CCCC3)C2=O)cc1OC,-0.6,0.7,4.7*,-1.2,-1.0,-1.4
O=C(NCCNCc1cccc(Cl)c1)c1ccco1,2.3,-0.5,0.5,1.1*,1.3,-0.5
COc1ccccc1NS(=O)(=O)c1cccc2cccnc12,-0.4,0.9,5.4*,-1.6,-2.0,1.5
CC(=O)c1ccc(Nc2cnn(C34CC5CC(CC(CC(=O)O)(C5)C3)C4)c(=O)c2Cl)cc1,-0.3,1.3,5.4*,-1.3,2.1,-0.6
Cc1nc(Nc2ccccc2)c2oc3ccc(Cl)cc3c2n1,0.3,-0.1,-0.1,-0.8,3.9,1.1
SMILES,DAX1 inh-1,hcDAF12 agonist,DAX1 inh-2,ssDAF12 agonist,hgDAF-12 ag,SMARCA2 act
OC1COC(c2ccccc2)OC1C1OC(c2ccccc2)OCC1O (stereo not drawn),-0.9,-0.5,4.9*,-1.6,1.4,1.9
COc1ccc(CNc2ccc3c(c2)ncn3C)cc1OC,0.1,-1.2,0.7,-1.3,1.0,-3.3
Cc1cc(C)n(/N=C/c2c[nH]c3ccccc23)c(=O)c1,0.7,6.5*,2.1,0.7,-0.9,-3.5
CSCCNC(=O)C1(C)CCN1C(=O)C/C=C/c1ccccc1 (stereo not drawn),-0.4,1.8,·,1.2*,1.0,-1.8
O=C(Nc1ccc(Cl)c(Cl)c1)c1cccc2c1-c1ccccc1C2=O,-0.2,4.2,·,-0.1,-1.0,0.6
COCCC(=O)N1CCC(C(=O)Nc2ccc(Oc3ccccc3)nc2)CC1,0.0,5.8*,0.3,-0.8,3.5,-2.0
COc1cc(NS(=O)(=O)c2ccc(NC(=S)NC(=O)COc3ccccc3OC)cc2)nc(OC)n1,-1.3,-1.6,4.7*,-1.6,-1.7,3.5
COc1ccc(C=Nn2c(-c3ccc(F)cc3)n[nH]c2=S)cc1OCc1ccccc1,-0.4,-0.2,·,-2.0,1.9,-0.2
OC(c1ccc(F)cc1)c1ncc(-c2ccccc2F)[nH]1 (stereo not drawn),2.6,2.0,·,0.2,11.2*,1.0
C#CCNC(=O)C[C@H]1C[C@@]2(C(=O)OC)C(=C[C@H](COCc3ccccc3)O[C@@H]2C)N(Cc2ccccc2)C1=O,-0.7,-0.1,·,-0.6,0.3,-1.7
CCC[C@H]1[C@@H](OC(=O)NC(CC)CC)CC[C@@]23CCCN2C(=O)CCC[C@@H]13,·,0.8,·,-1.7,0.4,·
O=C(CCCC(=O)c1ccc(O)cc1)c1ccc(O)cc1,2.2,3.8,1.7,0.7,10.5*,3.4
Cc1cccnc1NC(=O)Nc1ccc(Cl)cc1,1.0,2.8,4.3*,0.3,7.1,5.1
Cc1cccc(N=c2oc3cc(O)ccc3cc2C(N)=O)c1,3.0,3.3,1.9,0.2,12.0*,0.8
Cc1ccc(CN2CC(N3CCC[C@@H]3C)CS2(=O)=O)cc1 (stereo partly drawn),-1.0,-0.7,·,-1.0,1.1,-2.3
CCOC(=O)C1CCCN(CC(=O)c2c[nH]c3ccc(C)cc23)C1 (stereo not drawn),-0.2,1.8,·,1.3*,1.5,-5.2
